Results taken from the supplement of paper PMC12645437, “Orthogonal IMiD-Degron Pairs Induce Selective Protein Degradation in Cells” (ACS Chemical Biology, 2025).
In all, about 8,300 sequences were measured (“log2 fold change of degron read counts, EGFP-low vs EGFP+ sorted cells (limma voom), compound-induced degradation”: median about -1.1, highest 2% from about 3.2 on). The full list was thinned out, with the highest values kept by preference.

T1: CRBN, Q96SW2
T1 chain: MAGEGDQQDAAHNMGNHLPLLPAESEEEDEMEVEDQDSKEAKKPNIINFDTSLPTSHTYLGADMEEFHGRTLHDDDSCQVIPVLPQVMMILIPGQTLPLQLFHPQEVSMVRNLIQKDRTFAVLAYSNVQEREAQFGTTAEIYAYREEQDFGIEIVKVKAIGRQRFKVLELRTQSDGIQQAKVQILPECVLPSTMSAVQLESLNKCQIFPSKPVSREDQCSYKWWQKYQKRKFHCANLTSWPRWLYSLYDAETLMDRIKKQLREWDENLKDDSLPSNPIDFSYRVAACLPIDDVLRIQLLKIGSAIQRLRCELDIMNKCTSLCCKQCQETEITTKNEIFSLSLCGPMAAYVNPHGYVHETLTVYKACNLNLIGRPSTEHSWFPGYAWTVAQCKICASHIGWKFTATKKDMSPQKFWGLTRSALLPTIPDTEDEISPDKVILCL


Biological target: T1, CRBN, Q96SW2
Assay: log2 fold change of degron read counts, EGFP-low vs EGFP+ sorted cells (limma voom), compound-induced degradation; higher = more compound-induced degradation of the degron-EGFP fusion; degrons are variants of IKZF1/3 zinc finger 2; compound dose not given here
Conditions: Jurkat, 18 h
[1] = compound: compound 19 (5-tert-butyl-thalidomide)
[2] = compound: compound 22 (5-morpholino-thalidomide)
[3] = compound: compound 33 (diphenyl IMiD analogue)
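Also: pooled lentiviral library of zinc finger degron-EGFP fusions in mCherry-positive Jurkat cells, FACS-sorted after compound exposure, with degron abundance counted by next-generation sequencing.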

| Sequence | log2 fold change of degron read counts [1] | log2 fold change of degron read counts [2] | log2 fold change of degron read counts [3] | log2 fold change of degron read counts (compound: thalidomide) |
| --- | --- | --- | --- | --- |
| FKCDICGAGFTQKGNLLRHIKL [46F_47K_49D_50I_52G_53A_54G_55F_67L_, Q9UKT9] | 0.734 | -1.83 | -2.3 | -1.43 |
| FLCNICGAAFTQKGNLLRHIKL [46F_47L_49N_50I_52G_53A_54A_55F_67L_, Q9UKT9] | -0.363 | -1.33 | 0.248 | 0.231 |
| FRCPICGRMFTQKGNLLRHIKL [46F_47R_49P_50I_52G_53R_54M_55F_67L_, Q9UKT9] | -1.98 | -1.28 | -0.201 | 0.319 |
| FHCNQCGHNFTQKGNLLRHIKL [46F_47H_49N_50Q_52G_53H_54N_55F_67L_, Q9UKT9] | -2.43 | -3.18 | -2.46 | -2.52 |
| FVCNICGAYFTQKGNLLRHIKL [46F_47V_49N_50I_52G_53A_54Y_55F_67L_, Q9UKT9] | -0.917 | -0.227 | 1.05 | 1.24 |
| FSCEQCGAHFTQKGNLLRHIKL [46F_47S_49E_50Q_52G_53A_54H_55F_67L_, Q9UKT9] | -1.34 | -2.19 | -1.26 | -1.95 |
| FECPVCGACFTQKGNLLRHIKL [46F_47E_49P_50V_52G_53A_54C_55F_67L_, Q9UKT9] | 0.122 | -0.609 | 2.52 | 2.75 |
| FTCPVCGACFTQKGNLLRHIKL [46F_47T_49P_50V_52G_53A_54C_55F_67L_, Q9UKT9] | 0.948 | 2.51 | 2.73 | 3.33 |
| FICPVCGACFTQKGNLLRHIKL [46F_47I_49P_50V_52G_53A_54C_55F_67L_, Q9UKT9] | -0.981 | 2.06 | 2.04 | 2.16 |
| FCCDICGAHFTQKGNLLRHIKL [46F_47C_49D_50I_52G_53A_54H_55F_67L_, Q9UKT9] | 0.131 | -0.464 | -0.191 | -0.916 |
| FNCDICGAHFTQKGNLLRHIKL [46F_47N_49D_50I_52G_53A_54H_55F_67L_, Q9UKT9] | 0.871 | -0.896 | -1.51 | -1.76 |
| FECDICGAHFTQKGNLLRHIKL [46F_47E_49D_50I_52G_53A_54H_55F_67L_, Q9UKT9] | -1.93 | -3.04 | -0.896 | -0.791 |
| FYCDICGAHFTQKGNLLRHIKL [46F_47Y_49D_50I_52G_53A_54H_55F_67L_, Q9UKT9] | 2.51 | 3.38 | 0.931 | -1.03 |
| FQCDICGAHFTQKGNLLRHIKL [46F_47Q_49D_50I_52G_53A_54H_55F_67L_, Q9UKT9] | -1.42 | -0.152 | -0.605 | 1.82 |
| FWCDICGAHFTQKGNLLRHIKL [46F_47W_49D_50I_52G_53A_54H_55F_67L_, Q9UKT9] | 2.34 | 3.41 | 0.744 | -0.669 |
| LCCNQCGFRCTQKGNLLRHIKL [46L_47C_49N_50Q_52G_53F_54R_55C_67L_, Q9UKT9] | -1.39 | -1.65 | -1.27 | -1.01 |
| FTCEICGAFFTQKGNLLRHIKL [46F_47T_49E_50I_52G_53A_54F_55F_67L_, Q9UKT9] | -0.327 | 0.0883 | 0.985 | 1.57 |
| FDCNICGAFFTQKGNLLRHIKL [46F_47D_49N_50I_52G_53A_54F_55F_67L_, Q9UKT9] | -1.62 | -1.63 | -0.882 | -0.692 |
